Potency data for 19 molecules are collected here from PubChem BioAssay (NCATS).

Inconclusive results are not listed. Where a call stands in place of a potency, no number is given. The source made the active and inactive calls. The call rests on the fitted dose curve; in most records, active means well fitted curve in the direction sought with a large enough effect; inconclusive means small, poorly fitted or top-dose-only effect, or another doubt; inactive means no such curve, though single readings can be large; an effect the other way counts as inactive or inconclusive.

Glutathione peroxidase 1 (Homo sapiens), sequence (P07203 whole entry, looked up): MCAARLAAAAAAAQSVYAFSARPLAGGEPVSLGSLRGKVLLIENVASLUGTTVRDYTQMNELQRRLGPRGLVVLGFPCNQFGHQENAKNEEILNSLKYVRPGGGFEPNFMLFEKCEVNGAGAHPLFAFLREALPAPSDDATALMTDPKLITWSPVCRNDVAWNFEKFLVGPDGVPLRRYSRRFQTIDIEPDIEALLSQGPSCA

One test has as its target Glutathione peroxidase 1 (Homo sapiens) (UniProt P07203). Put plainly: Primary qHTS Assay for Inhibitors of Recombinant Selenoprotein Glutathione Peroxidase 1 (GPX1) (AID 1845191). Further: nearly all actives have a fitted effect of over 65% in size. Further: potency means the concentration at half of the fitted maximal effect. The settings on record: recombinant GPX1, GR-coupled NADPH fluorescence, 15 min; series mostly up to 48.8 µM. An outline of the steps: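 Recombinant GPX1 (10 nM final) was preincubated with compound for 30 min at room temperature, then reacted with 1 mM GSH, 0.5 mM CHP, 0.5 mM NADPH and 100 nM glutathione reductase; NADPH fluorescence (340/450 nm) was read at 0 and 15 min.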
On to `O=C(O)Cn1nnc(-c2cc(N3CCC(Oc4cc(F)ccc4Br)CC3)no2)n1`, for which the Potency entry was “inactive”.

On to `C[C@@]12O[C@@H](C[C@]1(O)CO)n1c3ccccc3c3c4c(c5c6ccccc6n2c5c31)CNC4=O`, for which the Potency result was “inactive”.

As to `O=C(O)c1ccc2cc(-c3ccc(O)c(C45CC6CC(CC(C6)C4)C5)c3)ccc2c1`, the Potency entry is “inactive”.

On to `CC(C)c1ccccc1Cc1cc(C(=O)Nc2ccc(S(=O)(=O)c3ccccc3C(C)(C)C)cc2)c(O)c(O)c1O`, for which the Potency entry was “inactive”.

For `CC(=O)Nc1sc2c(c1-c1nc3ccccc3s1)CNC2`, the Potency was 3.6 µM (active).

Regarding `Cn1c2ccccc2c2c3c(c4c5ccccc5n(CCC#N)c4c21)CNC3=O`, the Potency result was “inactive”.

Consider `COc1ccc(CC2SC(=O)NC2=O)cc1C(=O)NCc1ccc(C(F)(F)F)cc1` (stereo not drawn), for which the Potency entry is “inactive”.

Take `Cc1ccc(S(=O)(=O)Nc2cc(Cl)ccc2C(=O)Nc2nc(-c3ccccc3)cs2)cc1`: the Potency result is “inactive”.

For `COc1cccc2nc(-c3cccs3)nc(NN3C(=O)C=C(C)C3=O)c12`, the Potency entry is “inactive”.

Consider `C[C@@H]1CN(CC(=O)Nc2ccc3c(c2)Cc2cccc(-c4cc(=O)cc(N5CCOCC5)o4)c2S3)C[C@H](C)O1`, for which the Potency result was “inactive”.

Regarding `Clc1ccc2ncc(-c3cccc(NC4CNC4)n3)n2c1`, the Potency result is “inactive”.

The target of the next test is Phospholipid hydroperoxide glutathione peroxidase GPX4 (Homo sapiens) (UniProt P36969). Put plainly: Primary qHTS Assay for Inhibitors of Recombinant Selenoprotein Glutathione Peroxidase 4 (GPX4) (AID 1845192). Further: nearly all actives have a fitted effect of over 65% in size. Further: potency means the concentration at half of the fitted maximal effect. The settings on record: recombinant GPX4, GR-coupled NADPH fluorescence, 15 min; series mostly up to 50 µM. An outline of the steps: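 GR-coupled readout: 100 nM GR, 1 mM GSH, 0.5 mM NADPH; NADPH fluorescence (ex 340/em 450 nm) read at t=0 and after 15 min RT. GPX4 200 nM, preincubated 30 min with compound; substrate 0.5 mM CHP.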
Phospholipid hydroperoxide glutathione peroxidase GPX4 (Homo sapiens), sequence (P36969 whole entry, looked up): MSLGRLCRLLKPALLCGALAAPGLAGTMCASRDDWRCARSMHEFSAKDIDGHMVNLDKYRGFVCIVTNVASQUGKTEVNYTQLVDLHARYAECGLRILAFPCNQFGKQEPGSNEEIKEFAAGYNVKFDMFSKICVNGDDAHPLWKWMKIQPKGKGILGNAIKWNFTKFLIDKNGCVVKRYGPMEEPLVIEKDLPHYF
`COc1c(N2C[C@@H]3CCCN[C@H]3C2)c(F)cc2c(=O)c(C(=O)O)cn(C3CC3)c12`: the Potency was 18 µM (active).

Turning to `CC(O)C1C(=O)N2C(C(=O)O)=C(SC3CNC(C(=O)N(C)C)C3)C(C)C12` (stereo not drawn), the Potency result was “inactive”.

Regarding `Clc1cccc(-n2nnnc2NCc2ccccc2Oc2ccccn2)c1Cl`, the Potency entry was “inactive”.

On to `O=C1CCC[C@@H]2[C@H]3CCC[N+]4([O-])CCC[C@@H](CN12)[C@@H]34` (stereo partly drawn), for which the Potency result was “inactive”.

As for `O=c1[nH]nc(Sc2ncc([N+](=O)[O-])s2)n1-c1ccc2c(c1)OCCO2`, the Potency entry was “inactive”.

With `CCOc1ccccc1OCCNC(C)Cc1ccc(OC)c(S(N)(=O)=O)c1` (stereo not drawn), the Potency entry was “inactive”.

As for `CC(C)(C)c1cnc(CSc2cnc(NC(=O)C3CCNCC3)s2)o1`, the Potency result was “inactive”.

The target of the next test is Luciferin 4-monooxygenase (Photinus pyralis) (UniProt P08659). Put plainly: Primary firefly luciferase (FLuc) qHTS assay for identification of artifact compounds. (AID 1845220). Further: nearly all actives have a fitted effect of over 60% in size. As to conditions: purified firefly luciferase, luminescence, 5 min; series mostly up to 54.1 µM. An outline of the steps: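 Reaction readout was CCD-imaged luminescence, taken 5 min after adding 10 nM purified firefly enzyme to compound-treated wells holding 10 uM luciferin and ATP in pH 7.6 buffer.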
For the molecule `O=C(O)Cn1nnc(-c2cc(N3CCC(Oc4cc(F)ccc4Br)CC3)no2)n1`, the Potency result was “inactive”.

Consider `CC(O)C1C(=O)N2C(C(=O)O)=C(SC3CNC(C(=O)N(C)C)C3)C(C)C12` (stereo not drawn), for which the Potency result was “inactive”.

As to `Cc1cc(N2CCOCC2)cc2[nH]c(-c3c(NC[C@@H](O)c4cccc(Cl)c4)cc[nH]c3=O)nc12`, the Potency result is “inactive”.

For the molecule `Cn1c2ccccc2c2c3c(c4c5ccccc5n(CCC#N)c4c21)CNC3=O`, the Potency result was “inactive”.

With `CCOc1ccccc1OCCNC(C)Cc1ccc(OC)c(S(N)(=O)=O)c1` (stereo not drawn), the Potency entry was “inactive”.

Test system in a further test: not listed separately
The experiment in a line: Primary fluorescence-based thiol-reactive (MSTI) qHTS assay for identification of artifact compounds. (AID 1845221). Further: nearly all actives have a fitted effect of over 65% in size. Further: potency means the concentration at half of the fitted maximal effect. As to conditions: MSTI thiol-reactivity probe, 1 h; series mostly up to 53.8 µM. The method, boiled down:
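A multi-concentration qHTS design tested compounds against 4 uM MSTI, pH 7.4 phosphate-buffered saline. Plates were protected from light for 1 h at room temperature before imaging fluorescence.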
Take `O=C(O)Cn1nnc(-c2cc(N3CCC(Oc4cc(F)ccc4Br)CC3)no2)n1`: the Potency result was “inactive”.

With `CC(O)C1C(=O)N2C(C(=O)O)=C(SC3CNC(C(=O)N(C)C)C3)C(C)C12` (stereo not drawn), the Potency result was “inactive”.

For `Cc1cc(N2CCOCC2)cc2[nH]c(-c3c(NC[C@@H](O)c4cccc(Cl)c4)cc[nH]c3=O)nc12`, the Potency was 1.68 µM (active).

As to `CC(=O)Nc1sc2c(c1-c1nc3ccccc3s1)CNC2`, the Potency entry is “inactive”.

Turning to `Clc1cccc(-n2nnnc2NCc2ccccc2Oc2ccccn2)c1Cl`, the Potency result is “inactive”.

With `O=C1CCC[C@@H]2[C@H]3CCC[N+]4([O-])CCC[C@@H](CN12)[C@@H]34` (stereo partly drawn), the Potency entry was “inactive”.

In the case of `COc1cccc2nc(-c3cccs3)nc(NN3C(=O)C=C(C)C3=O)c12`, the Potency result is “inactive”.

Regarding `CCOc1ccccc1OCCNC(C)Cc1ccc(OC)c(S(N)(=O)=O)c1` (stereo not drawn), the Potency entry was “inactive”.

As for `Clc1ccc2ncc(-c3cccc(NC4CNC4)n3)n2c1`, the Potency result is “inactive”.

For another test, the system named is Nanoluciferase (engineered Oplophorus gracilirostris luciferase). Put plainly: Primary Nanoluciferase (NLuc) qHTS assay for identification of artifact compounds. (AID 1845222).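 Further: NLuc secreted into diluted conditioned medium of S16 cells.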 The settings on record: NLuc-conditioned medium, Nano-Glo luminescence, 5 min; series mostly up to 54.1 µM. An outline of the steps:
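Concentration-response data were obtained by luminescence after 5 min with Nano-Glo substrate at 1:100. The enzyme was diluted S16 NLuc-expressing cell medium, preincubated with compound for 15 min at RT. Curves were fitted with a 4-parameter Hill model.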
In the case of `CC(O)C1C(=O)N2C(C(=O)O)=C(SC3CNC(C(=O)N(C)C)C3)C(C)C12` (stereo not drawn), the Potency entry is “inactive”.

As to `Cc1cc(N2CCOCC2)cc2[nH]c(-c3c(NC[C@@H](O)c4cccc(Cl)c4)cc[nH]c3=O)nc12`, the Potency entry was “inactive”.

On to `CC(=O)Nc1sc2c(c1-c1nc3ccccc3s1)CNC2`, for which the Potency entry was “inactive”.

On to `Clc1cccc(-n2nnnc2NCc2ccccc2Oc2ccccn2)c1Cl`, for which the Potency entry is “inactive”.

With `Cn1c2ccccc2c2c3c(c4c5ccccc5n(CCC#N)c4c21)CNC3=O`, the Potency result was “inactive”.

For the molecule `COc1cccc2nc(-c3cccs3)nc(NN3C(=O)C=C(C)C3=O)c12`, the Potency entry was “inactive”.

In the case of `CCOc1ccccc1OCCNC(C)Cc1ccc(OC)c(S(N)(=O)=O)c1` (stereo not drawn), the Potency result is “inactive”.

Test system in another test: not listed separately
Put plainly: Primary redox qHTS assay for identification of artifact compounds. (AID 1845223). The settings on record: Amplex Red/HRP redox cycling with DTT, fluorescence; series mostly up to 53.8 µM. An outline of the steps: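 Amplex Red (25 uM) and HRP (250 mU/mL) in HBSS, with compounds for 15 min, then 250 uM DTT for 30 min, room temperature, dark. Fluorescence 525/598 nm read; normalized to DMSO and 10 uM DA3003; Hill fit.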
As for `O=C(O)Cn1nnc(-c2cc(N3CCC(Oc4cc(F)ccc4Br)CC3)no2)n1`, the Potency entry was “inactive”.

On to `Cc1cc(N2CCOCC2)cc2[nH]c(-c3c(NC[C@@H](O)c4cccc(Cl)c4)cc[nH]c3=O)nc12`, for which the Potency result is “inactive”.

Take `CC(=O)Nc1sc2c(c1-c1nc3ccccc3s1)CNC2`: the Potency result is “inactive”.

With `Clc1cccc(-n2nnnc2NCc2ccccc2Oc2ccccn2)c1Cl`, the Potency entry was “inactive”.

Regarding `O=C1CCC[C@@H]2[C@H]3CCC[N+]4([O-])CCC[C@@H](CN12)[C@@H]34` (stereo partly drawn), the Potency entry was “inactive”.

As to `Cn1c2ccccc2c2c3c(c4c5ccccc5n(CCC#N)c4c21)CNC3=O`, the Potency entry is “inactive”.

Take `COc1cccc2nc(-c3cccs3)nc(NN3C(=O)C=C(C)C3=O)c12`: the Potency result is “inactive”.

For the molecule `CCOc1ccccc1OCCNC(C)Cc1ccc(OC)c(S(N)(=O)=O)c1` (stereo not drawn), the Potency result is “inactive”.

For the molecule `Clc1ccc2ncc(-c3cccc(NC4CNC4)n3)n2c1`, the Potency entry is “inactive”.
